An excerpt weighted towards active compounds, which were near 4% of everything screened.
Peg3 prom inh: reduces Peg3 promoter-driven luciferase expression in HeLa. inhibition, % at 20 µM. HeLa PEG-Prom luciferase reporter, luminescence, overnight. 1.7% of 360,000 active. AID 588405;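 active = inhibition of at least 50% at 20 µM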
HIF-2a inh: blocks HIF-2a reporter activity | 0.72% of 360,000 active | 786-0 RCC cells HIF-2a reporter, luciferase luminescence, overnight | inhibition, % at 18.8 µM;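 active = inhibition of the luminescence signal of 40% or more relative to plate controls, in a single-dose primary screen at 18.75 µM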
KKLEB tox: reduces viability of KKLEB cystic fibrosis airway cells; 0.36% of 360,000 active; KKLEB CF airway cells viability, ATPlite luminescence, overnight; active compounds read low; cells stimulated with P. aeruginosa culture filtrate; activity change (cytotoxicity), % at 5 µM; AID 602141;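 active = corrected activity change at or below -50% at 5 µM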
CF NFkB block: cystic fibrosis NF-kB activation inhibition. KKLEB NF-kB-GFP reporter, PAF-induced, GFP fluorescence overnight. inhibition, % at 5 µM. 0.86% of 360,000 active. AID 588850;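 active = at least 50% inhibition at 5 µM, scaled per plate between neutral and stimulator controls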;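 also: PAF is a Pseudomonas aeruginosa culture filtrate used as stimulus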
TROY signal inh: TROY signaling inhibition; 0.98% of 360,000 active; Q293 LMP1-TROYcd NF-kB luciferase reporter, 4 h; inhibition, % at 10 µM;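 active = compounds whose plate-normalised and pattern-corrected inhibition of the luciferase reporter signal at the single screening dose is 50% or more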
TWEAK-Fn14 inh: TWEAK-Fn14 signaling inhibition; AID 1159606; 2% of 360,000 active; TWEAK-stimulated Fn14 reporter cells, luciferase luminescence, 8 h; inhibition, % at 10 µM; in the data active = inhibition above about 50%
CF NFkB inh conf: confirmation of cystic fibrosis induced NF-kB inhibitors | shares compounds with CF NFkB block | inhibition, % at 5 µM | 64% of 1,300 active | KKLEB CF airway cells, PAF-induced NF-kB-GFP fluorescence, overnight | AID 602472; in the data active = inhibition above about 40%;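 also: stimulus PAF is a Pseudomonas aeruginosa filtrate and not platelet activating factor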
Large screens that a line does not name were inactive (follow-up assays come after a bar, where shown); ! = not active in a repeat.

O=C(Nc1cccnc1)c1sc2cccc(F)c2c1Cl	CF NFkB block 52.6 | CF NFkB inh conf 53.7
COc1cccc(C(=O)N2CCCc3ccccc32)c1	CF NFkB block 54 | CF NFkB inh conf inactive
Nn1c(COc2ccccc2F)nnc1SCC(=O)NC1CC1	none
COc1ccc(N=Cc2cc3c(cc2O)OC(N)=C(C#N)C3c2ccccc2)cc1 (configuration not stated)	CF NFkB block 56 | CF NFkB inh conf 85
CCCC1(c2ccsc2)NC(=O)NC1=O (configuration not stated)	none
O=C(Nc1cccc(C(F)(F)F)c1)C1Cc2c(-c3ccccc3)ccnc2O1 (configuration not stated)	none
Cc1cccc(C(=O)OCC(=O)c2ccc3c(c2)OCO3)c1O	none
O=C1CCC(N2C(=O)c3ccccc3C2=O)C(=O)N1 (configuration not stated)	CF NFkB block 76 | CF NFkB inh conf inactive
COc1ccc(NC(=O)CSc2nc(C3CC3)nc3ccccc23)cc1	CF NFkB block 53 | CF NFkB inh conf inactive
NC(=O)CCS(=O)(=O)CCN1CCCCC1	none
Clc1ccccc1C1=Nn2c(nnc2-c2ccncc2)SC1	CF NFkB block 77.9, TWEAK-Fn14 inh 63.9 | CF NFkB inh conf 93.7
CCC1Nc2ncnc(N3CCCCC3)c2N(Cc2ccc(C)cc2)C1=O (configuration not stated)	CF NFkB block 71! | CF NFkB inh conf inactive
O=C(Nc1ccccc1N1CCOCC1)c1cc(-c2ccco2)nc2ccccc12	Peg3 prom inh 59.6, CF NFkB block 75.3 | CF NFkB inh conf 86.5
CC(=O)c1sc2nc(C)cc(C)c2c1N	none
COc1c(/C=N/Nc2ccc([N+](=O)[O-])cc2[N+](=O)[O-])c(C)nn1-c1ccccc1	CF NFkB block 60 | CF NFkB inh conf 41
Nn1cnc2c(c1=O)C1(CCCCC1)Cc1ccccc1-2	none
Nc1cc2c(cc1Br)-c1ccccc1C2=NO	CF NFkB block 50 | CF NFkB inh conf 61
O=C1N(c2ccccc2C(F)(F)F)O[C@]1(c1ccccc1)C1CCCCC1	Peg3 prom inh 65, CF NFkB block 54 | CF NFkB inh conf 64
COc1ccc(Cl)cc1NC(=O)CN(C)C(=O)c1cc(-c2ccncc2)nc2ccccc12	CF NFkB block 61 | CF NFkB inh conf inactive
O=C(O)/C=C/S(=O)(=O)c1ccc2ccccc2c1	none
Cc1cc(Br)cn2c(Cc3ccsc3)c(-c3ccco3)nc12	CF NFkB block 60, TWEAK-Fn14 inh 51 | CF NFkB inh conf inactive
Clc1cccc(Nc2nc(-c3ccncc3)nc3ccccc23)c1	Peg3 prom inh 82.5, CF NFkB block 64.2 | CF NFkB inh conf inactive
CN1CCCN(c2ncnc3scc(-c4ccc(F)cc4)c23)CC1	none
CCOC(=O)c1sc2nc(C)nc(NCCc3ccccn3)c2c1C	none
Nc1nc(/C=C/c2cccnc2)nc(-c2ccccc2O)n1	CF NFkB block 91.1 | CF NFkB inh conf 74.6
C[n+]1ccccc1/C=C1\Sc2ccccc2N1CCO	none
CCOc1ccc(OCC(O)CNC2CCN(Cc3ccccc3)CC2)cc1 (configuration not stated)	none
CC1(Cc2ccc(F)cc2)C(=O)Nc2ccc(-c3cccnc3)cc21 (configuration not stated)	CF NFkB block 67, TWEAK-Fn14 inh 64 | CF NFkB inh conf 74
Cc1ccc(C(=O)c2cncc(Br)c2)cc1	CF NFkB block 50.3 | CF NFkB inh conf 61.5
COc1ccc(CNc2nc3ccccc3n2CCN2CCCCC2)cc1	none
CC(=O)N1CC(=O)N=C1SCC(=O)Nc1nc(C)c(-c2ccccc2)s1	CF NFkB block 51 | CF NFkB inh conf 60
CCOc1ccc(OCC)c(NC(=O)c2nnn(CC(=O)Nc3cc(C)cc(C)c3)c2N)c1	CF NFkB block 50 | CF NFkB inh conf inactive
COc1ccc(/C=N/NC(=O)c2ccc3c(c2)NC(=O)C(C)(C)O3)cc1OC	none
COc1cc(-c2cnc3c(NC=O)cc(-c4ccc(C)cc4)cn23)cc(OC)c1OC	CF NFkB block 50.9 | CF NFkB inh conf 71.1
O=C1C=C(OCCCl)CC(c2cccc(Cl)c2)O1 (configuration not stated)	none (no result: Peg3 prom inh, KKLEB tox, CF NFkB block, TROY signal inh, TWEAK-Fn14 inh)
C=Cc1ccc(CC2(C)C(=O)Nc3ccc(-c4cccnc4)cc32)cc1 (configuration not stated)	CF NFkB block 74, TWEAK-Fn14 inh 81 | CF NFkB inh conf 87
CC(=O)OCC(=O)[C@@]12OC(C)(C)O[C@@H]1CC1C3C[C@H](F)C4=CC(=O)C=CC4(C)[C@@]3(F)C(O)CC12C (some centres not stated)	CF NFkB block 73 | CF NFkB inh conf inactive
Fc1ccccc1-c1csc(=Nc2cccnc2)n1CCCn1ccnc1	CF NFkB block 66, TWEAK-Fn14 inh 55 | CF NFkB inh conf 71
COc1ccc(Br)cc1CN(C)C(=O)c1ccccc1SCC(=O)N1CCCC1	none
COc1cc(OC)c(NC(=O)CN(C)S(=O)(=O)c2ccc(-c3ccc(=O)[nH]n3)s2)cc1Cl	none
Cc1ccc(-c2nnnn2-c2ccccc2C(=O)O)cc1	none
CC1Cc2ccccc2N1S(=O)(=O)c1cccc(C(=O)NCc2ccccn2)c1 (configuration not stated)	none
CCOC(=O)c1c(C)c2c(=O)[nH]cnc2n1-c1ccccc1	CF NFkB block 56.3, TWEAK-Fn14 inh 62.9 | CF NFkB inh conf 66.3
NC(=O)c1nc(-c2cccs2)nc2c1[nH]c(=O)n2-c1ccc(F)cc1	CF NFkB block 53.0 | CF NFkB inh conf inactive
CCOC(=O)CCCCCC(=O)Nc1ccc2c(c1)C(=O)N([C@H](C)CO)C[C@@H](C)[C@H](CN(C)S(=O)(=O)c1cn(C)cn1)O2	none
CCCCN1C(=O)C(=O)N(CC(=O)Nc2ccccc2C(=O)OCC)C1=O	none
Cc1ccc([N+](=O)[O-])cc1N/C=C/C(=O)c1ccco1	none
CCOC(=O)C1=CC[C@@H](c2ccccc2Cl)N(S(=O)(=O)c2ccc(C)cc2)[C@H]1C(=O)OCC	none
Cc1cccc(-c2oc3ccccc3c2C#CCCO)c1	none
